Compounds with a hit are over-represented: about 2.2% of the library has one in this group of screens.
aSyn UTR inh: 5' untranslated region of α-synuclein, MLPCN primary screen; 300,000 tested, 0.82% active; inhibition, % (tested at 7.5 µM); alpha-synuclein 5'UTR reporter, inhibitor activity; AID 1813; in the data active = inhibition above about 60%;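 note: H4 neuroglioblastoma cells stably carrying SNCA 5'UTR luciferase fusion; 0% = DMSO wells and 100% = positive control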
BaF3 tox: counter-screen for JAK2V617F inhibitors: parental Ba/F3 viability inhibitors | CellTiter-Glo ATP luminescence | inhibition, % at 5.6 µM | 220,000 tested, 1.1% active | AID 1486;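 active = inhibition above a per-campaign cutoff, the mean inhibition of all tested compounds plus 3 SD, cut at about 27% in these data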;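 note: 0% = DMSO wells and 100% = JAK Inhibitor I control wells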
KLF5 inhibitor: inhibitors of KLF5 expression; AID 1700; 290,000 tested, 0.23% active; inhibition, % at 5 µM; DLD-1 KLF5 promoter-luciferase reporter, luminescence;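 active = inhibition above a per-plate limit of that plate's mean compound inhibition plus 3 SD, cut at about 60% in these data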;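 note: 0% = DMSO wells and 100% = LY294002 at 200 µM; higher means less KLF5 promoter-driven luciferase light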
APP transl inh: APP translation inhibition | inhibition, % at 2 µM | AID 1285 | 190,000 tested, 0.82% active | SH-SY5Y APP 5'UTR-luciferase reporter, luminescence;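 active = inhibition above a set limit, derived from the sample mean plus 3 SD, cut at about 45% in these data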
IEC-6 tox: IEC-6 cytotoxicity, counter-screen for KLF5 inhibitors; luminescence viability; inhibition, % at 5 µM; 290,000 tested, 0.78% active; in the data active = inhibition above about 22%;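 note: 0% = plate median of test compound wells and 100% = cytotoxic reference compound wells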
Ba/F3 V617F tox: reduce viability of Ba/F3 cells dependent on JAK2V617F; Ba/F3 EpoR-JAK2V617F viability, ATP luminescence; inhibition, % at 5.6 µM; 220,000 tested, 1.1% active; AID 1446;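 active = inhibition above the campaign mean plus 3 SD over all tested compounds, cut at about 24% in these data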;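 note: cytokine-independent growth of Ba/F3 cells driven by EpoR plus mutant JAK2; 0% = DMSO-treated cells and 100% = JAK inhibitor I control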
* hit, by the source's call.

Results for O=C(Nc1ccc(F)cc1)Nc1cc(OCC(F)(F)F)cc(OCC(F)(F)F)c1 ?
aSyn UTR inh: 86*; BaF3 tox: 2; KLF5 inhibitor: -16; APP transl inh: 18; IEC-6 tox: 6; Ba/F3 V617F tox: 6

How did N#Cc1c(NC(=O)c2ccccc2)sc2c1CCCCC2 do in these assays?
aSyn UTR inh: -16; BaF3 tox: 2; KLF5 inhibitor: -163; APP transl inh: -198; IEC-6 tox: 2; Ba/F3 V617F tox: -3

What do the screens show for `O=C(CCc1ccncc1)NC1CCCc2c1cnn2-c1cc(F)cc(F)c1` (configuration not stated)?
aSyn UTR inh: 79*; KLF5 inhibitor: 7; IEC-6 tox: 2

Results for Cc1ccc(-c2nc3cc(C)ccc3o2)cc1 ?
aSyn UTR inh: 73*; BaF3 tox: 2; KLF5 inhibitor: -134; APP transl inh: -175; IEC-6 tox: -4; Ba/F3 V617F tox: -4

Results for CC(C)C(=O)Nc1cccc(C(=O)N2CCCCC2C)c1 (configuration not stated) ?
aSyn UTR inh: 17; BaF3 tox: 49*; KLF5 inhibitor: -8; APP transl inh: -17; IEC-6 tox: 1; Ba/F3 V617F tox: 32*

What do the screens show for `CCc1ccc2c(c1)C1(NN=C(c3cccc4ccccc34)S1)C(=O)N2` (configuration not stated)?
aSyn UTR inh: 76*; BaF3 tox: 4; KLF5 inhibitor: -16; APP transl inh: 11; IEC-6 tox: 1; Ba/F3 V617F tox: -3

What do the screens show for `O=C(Nc1ccc(Cl)c(Cl)c1)Nc1ccccc1C(=O)O`?
aSyn UTR inh: -8; BaF3 tox: 45*; KLF5 inhibitor: -137; APP transl inh: -215; IEC-6 tox: -10; Ba/F3 V617F tox: 18

Results for COc1cccc(N2CCN(C(=O)c3[nH]c(C)c(C(C)=O)c3C)CC2)c1 ?
aSyn UTR inh: -2; BaF3 tox: 35*; KLF5 inhibitor: 41; APP transl inh: 29; IEC-6 tox: 16; Ba/F3 V617F tox: 21

What do the screens show for `CC1(C)Cc2nc3sc4c(SCC(=O)O)ncnc4c3cc2CO1`?
aSyn UTR inh: 47; BaF3 tox: -1; KLF5 inhibitor: 27; IEC-6 tox: -3; Ba/F3 V617F tox: 0

What do the screens show for `CCOC(=O)c1c2c(n(C)c1COC)C(=O)C(=O)c1ccc(Br)cc1-2`?
aSyn UTR inh: 92*; BaF3 tox: -2; KLF5 inhibitor: -15; APP transl inh: 0; IEC-6 tox: -2; Ba/F3 V617F tox: -7

Results for CCOC(=O)N1CCN(c2c(NCc3ccc(F)cc3)c(=O)c2=O)CC1 ?
aSyn UTR inh: -16; BaF3 tox: 31*; KLF5 inhibitor: 41; IEC-6 tox: 8; Ba/F3 V617F tox: 16

Results for COc1ccc(CNC[C@@H](CCCCN(C)Cc2ccc(OC)cc2)N2C[C@H](c3ccccc3)N(CCc3ccc(Cl)c(Cl)c3)C(=O)C2=O)cc1 ?
aSyn UTR inh: 92*; BaF3 tox: 5; KLF5 inhibitor: -7; APP transl inh: 0; IEC-6 tox: 1; Ba/F3 V617F tox: 2

How did CCCCC(=NCCc1c(C)[nH]c2ccccc12)C1=C(O)CC(c2ccccc2)CC1=O (configuration not stated) do in these assays?
aSyn UTR inh: 51; BaF3 tox: 5; KLF5 inhibitor: -12; APP transl inh: 5; IEC-6 tox: 0; Ba/F3 V617F tox: 0

What do the screens show for `O=C(NS(=O)(=O)Oc1ccc(F)cc1F)OC[C@@H]1CCCN2CCCCC12` (some centres not stated)?
aSyn UTR inh: -4; KLF5 inhibitor: -3; IEC-6 tox: -1

Results for COc1ccccc1OCc1nnc(SCC(=O)Nc2ccc(N3CCOCC3)cc2)n1C ?
aSyn UTR inh: -9; KLF5 inhibitor: 3; IEC-6 tox: -1

Results for Cc1cc(C(=O)N/N=C/c2ccc(C)s2)n[nH]1 ?
aSyn UTR inh: -97; KLF5 inhibitor: -67; IEC-6 tox: 5

How did COC(=O)c1sc(S(=O)(=O)N2CCCCC2C(=O)O)c(C(=O)OC)c1C (configuration not stated) do in these assays?
aSyn UTR inh: -3; BaF3 tox: 2; KLF5 inhibitor: -45; APP transl inh: 59*; IEC-6 tox: 1; Ba/F3 V617F tox: -3

What do the screens show for `CCN1C(=O)C(CC(=O)Nc2ccc(Cl)cc2)N(NC(=O)c2ccncc2)C1=S` (configuration not stated)?
aSyn UTR inh: -13; BaF3 tox: 2; KLF5 inhibitor: -3; IEC-6 tox: -4; Ba/F3 V617F tox: -4

What do the screens show for `Cc1ccc2c(c1)C=CC(C#N)N2C(=O)c1ccccc1` (configuration not stated)?
aSyn UTR inh: 52; BaF3 tox: 36*; KLF5 inhibitor: 45; APP transl inh: 94*; IEC-6 tox: 40*; Ba/F3 V617F tox: 78*

What do the screens show for `O=C(Cn1nnc(-c2ccccc2F)n1)N1CCCCC1`?
aSyn UTR inh: -120; KLF5 inhibitor: -134; IEC-6 tox: -7

Results for O=C(Nc1ccccn1)c1csc2c1CCCC2 ?
aSyn UTR inh: -163; BaF3 tox: 5; KLF5 inhibitor: -108; APP transl inh: -133; IEC-6 tox: 3; Ba/F3 V617F tox: 1

What do the screens show for `COc1ccc(-n2cc(-c3ccc(OC)c(OC)c3)[nH]c2=S)cc1`?
aSyn UTR inh: -7; BaF3 tox: 1; KLF5 inhibitor: -54; APP transl inh: -13; IEC-6 tox: 1; Ba/F3 V617F tox: -4

What do the screens show for `O=C(Cn1ncnn1)OCc1ccccc1Cl`?
aSyn UTR inh: -8; BaF3 tox: 0; KLF5 inhibitor: -3; APP transl inh: 68*; IEC-6 tox: -4; Ba/F3 V617F tox: -3

Results for CSc1ccccc1NC(=S)Nc1ccc(S(N)(=O)=O)cc1 ?
aSyn UTR inh: 9; BaF3 tox: 7; KLF5 inhibitor: -16; APP transl inh: -7; IEC-6 tox: -1; Ba/F3 V617F tox: 0

How did Cc1oc(C(C)(C)C)cc1C(=O)N1CCN(C(c2ccccc2)c2ccccc2)CC1 do in these assays?
aSyn UTR inh: 20; BaF3 tox: 1; KLF5 inhibitor: -10; IEC-6 tox: 2; Ba/F3 V617F tox: -5

What do the screens show for `O=C(CCCCCn1c(SCc2ccncc2)nc2ccccc2c1=O)NCc1ccco1`?
aSyn UTR inh: 19; BaF3 tox: 3; KLF5 inhibitor: -11; APP transl inh: -9; IEC-6 tox: -3; Ba/F3 V617F tox: -2

How did CS(=O)(=O)N1CCC(C(=O)Nc2c(F)cccc2F)CC1 do in these assays?
aSyn UTR inh: -23; BaF3 tox: 70*; KLF5 inhibitor: -11; APP transl inh: -7; IEC-6 tox: -5; Ba/F3 V617F tox: 0

Results for CCCN1C(=O)C(O)(c2c(C)[nH]c3ccccc23)c2ccccc21 (configuration not stated) ?
aSyn UTR inh: 8; BaF3 tox: -3; KLF5 inhibitor: 7; IEC-6 tox: 1; Ba/F3 V617F tox: -4

What do the screens show for `COc1cc(/C=N/O)ccc1OCc1ccc(Cl)cc1`?
aSyn UTR inh: -97; BaF3 tox: 4; KLF5 inhibitor: -254; APP transl inh: -191; IEC-6 tox: -1; Ba/F3 V617F tox: -3

What do the screens show for `CCOc1ccccc1NC(=O)CN(c1ccc(OC)cc1)S(=O)(=O)c1c(C)noc1C`?
aSyn UTR inh: 59; BaF3 tox: 75*; KLF5 inhibitor: -6; APP transl inh: 89*; IEC-6 tox: 2; Ba/F3 V617F tox: 79*

What do the screens show for `C/C(=N\NC(=O)c1c(Cl)cnn1C)c1ccc(NC(=O)c2ccncc2)cc1`?
aSyn UTR inh: -5; BaF3 tox: 6; KLF5 inhibitor: 1; APP transl inh: -8; IEC-6 tox: 2; Ba/F3 V617F tox: -4

Compound activity from PubChem.
